Assay results reported in the supplement of paper PMC3342239.
Where a name gives a salt, the structure may show the parent alone.

The compounds below were run on Saccharomyces cerevisiae (assay: fraction of cells in G1 phase (DNA content, flow cytometry); higher = more cells with unreplicated DNA (G1 delay)). Details: temperature: 30 C; YPD; JTY2953 pdr5 snq2 (sensitized); drug added to: cultures diluted from stationary phase; 6-7 h.
Summary of the method: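 S. cerevisiae grown in YPD at 30°C was exposed to library drugs. In one setup, overnight sensitized JTY2953 cultures were diluted 1∶200, given a final 20 µg/ml and fixed after 6–7 h, while other runs dosed dividing JTY2953 with fixation 6 h later or BY4741 with fixation 4.33 h later. Cells were ethanol-fixed, stained with SYTOX Green and analysed by flow cytometry at 10,000 events. The G1 fraction is the area of the Dean-Jett-Fox G1 peak divided by the summed G1 and G2/M areas.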

| SMILES | fraction of cells in G1 phase |
| --- | --- |
| CC[C@H](C)C(=O)O[C@H]1CCC=C2C=C[C@H](C)[C@H](CC[C@@H]3C[C@@H](O)CC(=O)O3)[C@H]21 [Mevastatin] (51.2132 µM) | 0.502 |
| COc1ccc2[nH]c([S+]([O-])Cc3ncc(C)c(OC)c3C)nc2n1 (stereo not drawn) [Tenatoprazole] (57.7349 µM) | 0.486 |
| C[N+]1(C)[C@@H]2CC(OC(=O)C(O)(c3cccs3)c3cccs3)C[C@H]1[C@@H]1O[C@@H]12 (stereo partly drawn) [Tiotropium Br] (42.3349 µM) | 0.481 |
| CCCCn1c(=O)c2c(ncn2CC(C)=O)n(CCCC)c1=O [Denbufylline] (62.423 µM) | 0.517 |
| O=c1[nH]c(=O)n([C@H]2C[C@H](O)[C@@H](CO)O2)cc1F [Floxuridine] (81.2358 µM) | 0.514 |
| CCCCNC(=O)NS(=O)(=O)c1ccc(C)cc1 [Tolbutamide] (73.9774 µM) | 0.505 |
| O=C(O)/C=C/c1ccc(Cn2ccnc2)cc1 [Ozagrel] (87.6221 µM) | 0.471 |
| COc1ccc(/C=C/C(=O)Nc2ccccc2C(=O)O)cc1OC [Tranilast] (61.0986 µM) | 0.546 |
| Cc1c(O)cccc1C(=O)N[C@@H](CSc1ccccc1)[C@H](O)CN1C[C@H]2CCCC[C@H]2C[C@H]1C(=O)NC(C)(C)C [Nelfinavir Mesylate] (30.1249 µM) | 0.487 |
| CC(=O)Oc1ccc(C(c2ccc(OC(C)=O)cc2)c2ccccn2)cc1 [Bisacodyl] (55.3402 µM) | 0.499 |
| CO[C@H](C(=O)[C@@H](O)[C@@H](C)O)[C@@H]1Cc2cc3cc(O[C@H]4C[C@@H](O[C@H]5C[C@@H](O)[C@H](O)[C@@H](C)O5)[C@H](O)[C@@H](C)O4)c(C)c(O)c3c(O)c2C(=O)[C@H]1O[C@H]1C[C@@H](O[C@H]2C[C@@H](O[C@H]3C[C@](C)(O)[C@H](O)[C@@H](C)O3)[C@@H](O)[C@@H](C)O2)[C@H](O)[C@@H](C)O1 [Plicamycin] (18.4303 µM) | 0.513 |
| O=C(O)c1cn(-c2ccc(F)cc2)c2cc(N3CCNCC3)c(F)cc2c1=O [Sarafloxacin HCl] (51.8977 µM) | 0.444 |
| CC(C)NCC(O)COc1cccc2ccccc12 (stereo not drawn) [Propranolol] (77.1155 µM) | 0.477 |
| CN(Cc1ccc(C(C)(C)C)cc1)Cc1cccc2ccccc12 [Butenafine] (62.9964 µM) | 0.405 |
| O=C(NCC1CCCCN1)c1cc(OCC(F)(F)F)ccc1OCC(F)(F)F (stereo not drawn) [Flecainide] (42.1585 µM) | 0.509 |
| CCN(CC)CCNC(=O)c1cc(Cl)c(N)cc1OC [Metoclopramide HCl] (66.7104 µM) | 0.493 |
| CN1CCN(C2=Nc3ccccc3Sc3ccc(Cl)cc32)CC1 [Clothiapine] (58.1596 µM) | 0.431 |
| O=C(O)c1cc(-c2ccc(F)cc2F)ccc1O [Diflunisal] (79.9349 µM) | 0.512 |
| CCOC(=O)[N-]c1c[n+](N2CCOCC2)no1 [Molsidomine] (82.564 µM) | 0.543 |
| Cn1c(=O)c2c(ncn2CC2OCCO2)n(C)c1=O [Doxofylline] (75.1149 µM) | 0.465 |
| O=C(O)Cc1sc(-c2ccccc2)nc1-c1ccc(Cl)cc1 [Fentiazac] (60.6414 µM) | 0.533 |
| CCC1=C[C@@H]2CN(C1)Cc1c([nH]c3ccccc13)[C@@](C(=O)OC)(c1cc3c(cc1OC)N(C)[C@H]1[C@@](O)(C(=O)OC)[C@H](OC(C)=O)[C@]4(CC)C=CCN5CC[C@]31[C@@H]54)C2 [Vinorelbine] (25.6755 µM) | 0.481 |
| CN1[C@@H]2CC[C@H]1C[C@@H](OC(=O)c1c[nH]c3ccccc13)C2 [Tropisetron HCl] (70.3331 µM) | 0.469 |
| Cc1cc(C(C)(C)C)c(O)c(C)c1CC1=NCCN1 [Oxymetazoline HCl] (76.8101 µM) | 0.511 |
| Nc1ccn([C@@H]2O[C@H](CO)[C@@H](O)C2(F)F)c(=O)n1 [Gemcitabine HCl] (75.9871 µM) | 0.49 |
| Clc1ccc2c(c1)C(N1CCNCC1)=Nc1ccccc1O2 [Amoxapine] (63.737 µM) | 0.581 |
| Cc1cn([C@H]2C[C@H](N=[N+]=[N-])[C@@H](CO)O2)c(=O)[nH]c1=O [3'-azido-3'-deoxythymidine] (74.8374 µM) | 0.488 |
| O=C(Nc1cccc2c(=O)cc(-c3nnn[nH]3)oc12)c1ccc(OCCCCc2ccccc2)cc1 [Pranlukast] (41.5355 µM) | 0.561 |
